Experimental data reported in the supplement of paper PMC13380429.
Where a name gives a salt, the structure may show the parent alone.

Columns and labels:
[1] = system: Vero E6 infected with SARS-CoV-2; assay: morphology score (similarity to uninfected cells); higher = more like uninfected cells; details: 24 h
[2] = system: Vero E6 infected with SARS-CoV-2; assay: SARS-CoV-2 infection rate relative to infected DMSO; higher = more infection, active = 60 or less; details: 24 h

CN(C)C(=O)COC(=O)Cc1ccc(OC(=O)c2ccc(NC(=N)N)cc2)cc1 [Camostat mesylate] (10 µM)
morphology score [1]: 0.0371
SARS-CoV-2 infection rate [2]: 104% (inactive)

C[C@@H](CN1CC(=O)NC(=O)C1)N1CC(=O)NC(=O)C1 [dexrazoxane] (10 µM)
morphology score [1]: 0.0659
SARS-CoV-2 infection rate [2]: 97% (inactive)

C/C(=C\c1ccc(C(=O)O)cc1)c1ccc2c(c1)C(C)(C)CCC2(C)C (10 µM)
morphology score [1]: -0.0726
SARS-CoV-2 infection rate [2]: 102% (inactive)

CCCCCCCC/C=C/C(=O)O [trans-2-undecenoic-acid] (10 µM)
morphology score [1]: 0.204
SARS-CoV-2 infection rate [2]: 112% (inactive)

COc1cccc(-c2ccc(NC(=O)C3=C(C(=O)O)CCC3)c(F)c2)c1 (10 µM)
morphology score [1]: 0.159
SARS-CoV-2 infection rate [2]: 94.5% (inactive)

CNc1ncc2cc(-c3cc(NC(=O)NCCC(C)(C)C)c(F)cc3C)c(C)nc2n1 (10 µM)
morphology score [1]: 0.18
SARS-CoV-2 infection rate [2]: 106% (inactive)

Cc1ccc(=O)n(-c2ccccc2)c1 [pirfenidone] (10 µM)
morphology score [1]: 0.289
SARS-CoV-2 infection rate [2]: 83% (inactive)

N#Cc1cn([C@@H]2O[C@H](CO)[C@@H](O)[C@H]2O)c2ncnc(N)c12 [toyocamycin] (0.833333 µM)
morphology score [1]: -0.0555
SARS-CoV-2 infection rate [2]: 104% (inactive)

NC/C(=C/F)CCc1ccc(F)cc1 [mofegiline] (10 µM)
morphology score [1]: -0.0471
SARS-CoV-2 infection rate [2]: 115% (inactive)

COc1cc2cc(c1Cl)N(C)C(=O)C[C@H](OC(=O)C(C)C)[C@]1(C)O[C@@H]1[C@H](C)[C@@H]1C[C@@](O)(NC(=O)O1)[C@H](OC)/C=C/C=C(\C)C2 [ansamitocin-p-3] (0.833333 µM)
morphology score [1]: -0.108
SARS-CoV-2 infection rate [2]: 114% (inactive)
